{"source": "PubChem BioAssay (NCI)", "note": "The panel holds about 83,000 compounds, 20% with a hit somewhere; the sample as a whole holds those more often.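 For each line, cells grew in 96-well plates with the test compound present at a single concentration for 48 hours.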 Calls of active or inactive are those of the source.", "data": [{"tested_on": "A498 renal", "experiment": "NCI-60 one-dose screen, 48 h (100 = growth as untreated, 0 = no growth, -100 = all killed)", "details": "10 µM unless noted", "experimental": "Growth inhibition of the A498 human tumor cell line is measured as a screen for anti-cancer activity. Cells are grown in 96 well plates and exposed to the test compound for 48 hours. Compounds are tested at a single concentration, which is 10^-5 M for most compounds. The reported endpoint is percent growth (GI% or GIPRCNT), where numbers from 0 - 100% represent growth inhibition, and numbers from -100% - 0 represent cell death. For example, a value of 40 represents 60% growth inhibition. A value of 0 means no net growth occurred over the course of the experiment. A value of -40 indicates 40% of cells at the beginning of the experiment died by the end of the experiment. A value of -100 means all cells are dead at the end of the experiment.\nNCI-60 Human Tumor Cell Lines Screen was performed using the standard one-dose NCI protocol, which is described in more detail at https://dtp.cancer.gov/discovery_development/nci-60/default.htm.\nCompounds with GIPRCNT values below 10 were considered active. Activity score was based on GIPRCNT using the following formula: […]\nScore is 0 for GIPRCNT values of 100 or above, 50 for GIPRCNT values of 0, and 100 for GIPRCNT values of -100.", "values": [{"smiles": "Cn1cc(C(=O)c2nc(-c3c[nH]c4ccc(Br)cc34)no2)c2cc(Br)ccc21", "growth": "106% (inactive)"}, {"smiles": "CCCCCCCCn1ccc2cc(NC(=O)Cn3cc(CN4CCOCC4)nn3)ccc21", "growth": "99.7% (inactive)"}, {"smiles": "O=C1CCCc2nc3sc4c(=O)n(-c5ccccc5Cl)nnc4c3cc21", "growth": "95.5% (inactive)"}, {"smiles": "CCn1c2ccc(O)cc2c2c(C)c3c[n+](C(C)C)ccc3c(C)c21", "growth": "68% (inactive)"}, {"smiles": "CN1CCN(CCOc2ccc(-c3cnc4c(-c5ccc(C(F)(F)F)cc5)cnn4c3)cc2)CC1", "growth": "69.5% (inactive)"}, {"smiles": "CCOC(=O)N1CCN(S(=O)(=O)c2oc(-c3ccc(Cl)cc3)nc2C#N)CC1", "growth": "126% (inactive)"}, {"smiles": "O=C1NC(=Nc2ccc(O)cc2)S/C1=C\\c1cccs1", "growth": "15.9% (inactive)"}, {"smiles": "CC1(C)O[C@H]2OC3CCC(=O)CC3(O)[C@H]2O1", "note": "(stereo not given in full)", "growth": "95.1% (inactive)"}, {"smiles": "COc1ccc(OC)c(Nc2nnc(-c3ccc(Cl)cc3)o2)c1", "growth": "96% (inactive)"}, {"smiles": "Nc1c(C(=O)Nc2ccccn2)sc2nc3c(cc12)C(O)CCC3", "note": "(stereo not given)", "growth": "3.12% (active)"}, {"smiles": "Cc1ccc2[nH]c(=O)c3c(c2c1)OC(N)=C(C#N)C31C(=O)c2cccc3cccc1c23", "note": "(stereo not given)", "growth": "107% (inactive)"}, {"smiles": "Cc1ccc2nc(Cl)c(Cn3nnnc3SCc3ccccc3)cc2c1", "growth": "74.5% (inactive)"}, {"smiles": "CC(O)c1ncc(/C=C2\\SC(=S)N(Cc3ccccc3)C2=O)s1", "note": "(stereo not given)", "growth": "100% (inactive)"}, {"smiles": "CCN(CC)S(=O)(=O)c1ccc(S(=O)(=O)N2CCC[C@@H](C(=O)N3CCN(C(=O)OC(C)(C)C)CC3)C2)cc1", "growth": "27.8% (inactive)"}, {"smiles": "CCN(CC)c1ccc(/C=N/NC(=O)c2ccc(Nc3ccnc(C(F)(F)F)c3)cc2)c(O)c1", "growth": "44.3% (inactive)"}, {"smiles": "C=CCOC(=O)C1=C(C)NC(=O)NC1c1c(Cl)n(C)c2ccccc12", "note": "(stereo not given)", "growth": "101% (inactive)"}, {"smiles": "O=C1/C(=C/c2ccc(C(F)(F)F)cc2)COc2ccc(O)cc21", "growth": "109% (inactive)"}, {"smiles": "Cn1c(O)c(C(/C=C/c2ccccc2)=Nc2ccccc2N)c(=O)n(C)c1=O", "growth": "130% (inactive)"}, {"smiles": "COc1ccc2nc3cc(Cl)ccc3c(NCCN)c2c1", "growth": "55.5% (inactive)"}, {"smiles": "CCCCCCCC/C=C\\CCCCCCCCOc1ccccc1CC(=O)NCC[N+]1(C)CCCCC1", "growth": "94.6% (inactive)"}, {"smiles": "C=CCn1c(SCC(=O)Nc2ccc(C(=O)/C=C/c3ccc(OC)cc3)cc2)nnc1-c1ccccc1", "growth": "97.3% (inactive)"}, {"smiles": "O=C(CSc1nnc2sc(Nc3cccc(Cl)c3)nn12)c1ccc(F)cc1", "growth": "103% (inactive)"}, {"smiles": "COc1cc(C(=O)C(=O)c2cc(OC)c(O)c(OC)c2)cc(OC)c1O", "growth": "92.5% (inactive)"}, {"smiles": "N#Cc1c(-c2ccccc2)c(C#N)c2c(C#N)c(N)nn2c1N", "growth": "-8.04% (active)"}, {"smiles": "N#Cc1nc(-c2ccc(F)cc2)oc1S(=O)(=O)N1CCN(c2ccc(F)cc2)CC1", "growth": "113% (inactive)"}, {"smiles": "Cc1cccc(-n2c(C)nc3ccc(N4CCCNC4=O)cc3c2=O)c1", "growth": "90.1% (inactive)"}, {"smiles": "CC(C)c1ccc(NC(=O)Nc2ccc(NC(=O)c3ccccc3N)cc2)cc1", "growth": "49.6% (inactive)"}, {"smiles": "CC1CN=C(c2cccc(-c3ccc(-c4ccccc4)o3)c2)N1", "note": "(stereo not given)", "growth": "25.7% (inactive)"}, {"smiles": "Cc1ccc(-c2cc(C(=O)N3N=C(c4ccc(N)cc4)CC3c3ccc(Cl)cc3)c3ccccc3n2)cc1", "note": "(stereo not given)", "growth": "0.316% (active)"}, {"smiles": "COc1cc(/C=N/Nc2ccccc2F)cc(OC)c1OC", "growth": "92.8% (inactive)"}, {"smiles": "CCNC(=O)Oc1ccc(/C(=C(/C)Cc2ccc(OC)cc2)c2ccc(OCCN3CCCC3)cc2)cc1", "growth": "91.9% (inactive)"}, {"smiles": "COc1cccc(OC)c1Oc1c(-c2nc3ccccc3s2)c(C)nn1-c1ccccc1", "growth": "82.3% (inactive)"}, {"smiles": "C[C@@H]1O[C@@H](O[C@@H]2C[C@H](c3ccc4c(c3O)C(=O)C3=C(C4=O)[C@@]4(O)C(=O)C[C@](C)(O)C[C@@]4(O)C=C3)O[C@H](C)[C@H]2O)C[C@H](O)[C@@H]1O", "growth": "95% (inactive)"}, {"smiles": "CCN1C(=O)N(CC)C2C1NN=c1s/c(=C\\c3cc4ccccc4[nH]3)c(=O)n12", "note": "(stereo not given)", "growth": "2.17% (active)"}, {"smiles": "N#Cc1c(-c2ccccc2)nc2c(c(-c3ccccc3)nn2-c2ccccc2)c1-c1ccc(N2CCOCC2)cc1", "growth": "95.1% (inactive)"}, {"smiles": "CCOC(=O)C1=C(C)N=C2SC=C(c3ccccc3)N2[C@H]1c1cn[nH]c1-c1ccc(Cl)cc1", "growth": "68.8% (inactive)"}, {"smiles": "CC(C)CCSc1nc(Nc2ccccc2)c(C#N)c(-c2ccccc2)n1", "growth": "-8.82% (active)"}, {"smiles": "N#C/C(=C\\c1ccc(Br)cc1)c1cc2ccccc2[nH]1", "growth": "89.1% (inactive)"}, {"smiles": "CCCCCSB(SCCCCC)c1ccccc1", "growth": "95.4% (inactive)"}, {"smiles": "Cc1ccc(C)n1/C=C/n1c(C)ccc1C", "growth": "85.8% (inactive)"}]}]}
